Source: PubChem BioAssay AID2530 (National Center for Advancing Translational Sciences (NCATS), 2010)
Results filed as inconclusive are left out. Active and inactive are the calls of the source. The call rests on the fitted dose curve; in most records, active means well fitted inhibition curve with a large enough effect; inconclusive means small, poorly fitted or top-dose-only effect; inactive means flat fitted curve, though single readings scatter.

The compounds below were run against Luciferin 4-monooxygenase (Photuris pensylvanica) (UniProt Q27757) (assay: Secondary Assay for Luciferase (Kinase-Glo TM) Inhibition Counterscreen). Details: Kinase-Glo luciferase enzyme, luminescence; series mostly up to 58.1 µM; activity, negative = inhibition: at the top concentration.
How it was run: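 Inhibition was fitted with the Hill equation after normalizing luminescence to DMSO (basal) and 40 uM SIB 1757 (full inhibition). Kinase-Glo luciferase ran for 8 min at room temperature in imidazole buffer pH 7.2 with KCl, MgCl2 and 10 uM ATP.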
Potency means the concentration at half of the fitted maximal effect.
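Wherever activity, negative = inhibition is given: 0% = DMSO only and -100% = 40 µM SIB 1757 full inhibition.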

Compound	activity, negative = inhibition	Potency
O=C1c2ccccc2C(=O)N1c1ccncc1	-6.64% (inactive)	
COc1ccc(-c2cn3ccc(C)cc3n2)cc1		8.19 µM (active)
Cc1ccc(NS(=O)(=O)c2ccc3c(c2)CC(=O)N3C)cc1C	2.38% (inactive)	
COc1ccc(N2C(=O)c3ccccc3C2=O)cc1	-5.5% (inactive)	
O=C1CCc2cc(S(=O)(=O)Nc3ccccc3-c3ccccc3)ccc2N1	-0.997% (inactive)	
COc1cc(N2C(=O)c3ccccc3C2=O)c2ncccc2c1	-2.36% (inactive)	
Cc1cc2c(s1)c1cnn(Cc3ccccc3F)c(=O)c1n2C		inactive
O=C1CCc2cc(S(=O)(=O)Nc3ccc(F)cc3)ccc2N1	-1.28% (inactive)	
COc1cccc(OC2=NS(=O)(=O)c3ccccc32)c1	2% (inactive)	
O=C1c2ccccc2C(=O)N1c1ccc(Cl)cc1	0.194% (inactive)	
COc1cc(N2C(=O)C=CC2=O)c(OC)cc1Cl	-4.86% (inactive)	
Cc1ccc(NS(=O)(=O)c2ccc3c(c2)CCN(C(=O)C(F)(F)F)C3)cc1C	-1.2% (inactive)	
O=C1c2ccccc2C(=O)N1c1ccccc1O	-2.87% (inactive)	
Cn1c(-c2ccc(Br)o2)nc2ccccc21		10.3 µM (active)
Cc1ccccc1NS(=O)(=O)c1ccc2c(c1)CCC(=O)N2	0.467% (inactive)	
CC(=O)N(C1=C(Cl)C(=O)c2ccccc2C1=O)c1ccc(C(=O)O)cc1	-4.24% (inactive)	
Nc1ccc2nc(-c3ccccc3)sc2c1		11.6 µM (active)
Cc1ccc(NS(=O)(=O)c2ccc(F)cc2)cc1C	-2.52% (inactive)	
Cc1ccc(-c2cc3c(nn2)-c2ccccc2C3=O)cc1		5.8 µM (active)

Compound	activity, negative = inhibition	Potency
COc1cc(F)c(S(=O)(=O)N2CCCN(S(=O)(=O)c3cccc(N)c3)CC2)c(F)c1	-0.216% (inactive)	
Cc1cccc(OC2=NS(=O)(=O)c3ccccc32)c1	-3.94% (inactive)	
Cc1cc(N2C(=O)c3ccccc3C2=O)n[nH]1	1.57% (inactive)	
Cc1ccc(NS(=O)(=O)c2ccc3c(c2)oc(=O)n3C)cc1C	-1.45% (inactive)	
Cc1cc(O)c(-c2cc(O)c(C)cc2O)cc1O	-3.34% (inactive)	
Cc1ccc(NS(=O)(=O)c2cc3c(cc2-c2ccco2)NC(=O)CO3)cc1C	3.64% (inactive)	
Oc1ccc(O)c2c1C1c3ccccc3C2c2ccccc21	1.66% (inactive)	
O=S(=O)(Nc1ccc(O)c(NS(=O)(=O)c2ccccc2)c1)c1ccccc1	-1.03% (inactive)	
COc1cccc(N2C(=O)c3ccccc3C2=O)c1	-4.49% (inactive)	
c1ccc2nc(-c3nc4ccccc4[nH]3)ccc2c1		5.8 µM (active)
O=C1CCc2cc(S(=O)(=O)NCc3ccccc3)ccc2N1	-4.55% (inactive)	
CC(=O)Nc1ccc(S(=O)(=O)Nc2ccc(C)c(C)c2)cc1	1.73% (inactive)	
CCOc1ccc(C(=O)O/N=C(\N)c2ccccn2)cc1		5.8 µM (active)
Cc1ccc(C(=O)N2c3ccccc3CC2C)o1 (stereo not drawn)		18.3 µM (active)
Cc1ccccc1-c1nc(-c2ccccn2)no1		4.61 µM (active)
O=C1C(Cl)=C(NC(=O)c2ccccc2)C(=O)C(Cl)=C1NC(=O)c1ccccc1	-11.6% (inactive)	
O=C1CCc2cc(S(=O)(=O)Nc3ccc(-c4ccccc4)cc3)ccc2N1	0.842% (inactive)	
c1ccc(C2=NNC(=NC3CC3)SC2)cc1		3.26 µM (active)
Cc1occc1C(=O)O/N=C(\N)c1ccccc1		6.51 µM (active)
